PGC1a acetyl inh: modulators of PGC1a acetylation; U2OS PGC1a acetylation, AlphaScreen anti-acetyl-lysine; with virally co-expressed GCN5 acetyltransferase; inhibition, % at 15.6 µM; hit rate 0.17% among 350,000;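 active = every replicate shows inhibition of at least 40%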;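 also: 0% = neutral control wells and 100% = positive control wells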
rRNA inh HTS: inhibits bacterial ribosomal RNA function over humanized ribosomes. GFP signal change (wild-type ribosome), % (test concentration not listed). AID 720706. E. coli WT GFP vs humanized-ribosome RFP mutants, fluorescence, 24 h; hits give low values; DMSO median 0, no signal -100. hit rate 1.6% among 350,000;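 active = significant combined selectivity score with lowered wild-type GFP, culture density cut under 30%, mutant RFP and density less affected; inactive = any of these conditions unmet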
LGR2 inh: Drosophila LGR2 receptor signaling inhibition. inhibition, % at 9.99 µM. HEK293 LGR2, CRE-luciferase, bursicon-stimulated, 4 h. AID 720647. hit rate 0.35% among 380,000;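 active = drop in luminescence signal, shown as inhibition above about 50% in the replicate tests, limit read from the data, passing the limit was not always enough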;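 also: agonist challenge used bursicon conditioned medium at about half maximal strength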
SIRT5 block: inhibitors of human sirtuin-5 desuccinylase | Q9NXA8 | Purified SirT5, succinyl-peptide AMC, trypsin-coupled fluorescence | inhibition, % at 15 µM | hit rate 1.1% among 330,000; in the data active = inhibition above about 15%
Target sequence (Q9NXA8 whole entry, looked up): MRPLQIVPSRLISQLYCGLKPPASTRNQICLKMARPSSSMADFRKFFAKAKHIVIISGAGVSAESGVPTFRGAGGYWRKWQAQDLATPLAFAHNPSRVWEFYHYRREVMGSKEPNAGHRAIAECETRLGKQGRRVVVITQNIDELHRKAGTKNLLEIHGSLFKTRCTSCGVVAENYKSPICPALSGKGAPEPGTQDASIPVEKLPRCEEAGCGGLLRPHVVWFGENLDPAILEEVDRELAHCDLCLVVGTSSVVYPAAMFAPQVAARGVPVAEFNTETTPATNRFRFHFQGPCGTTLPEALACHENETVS
PAX8 reporter: inhibitors of PAX8 transcriptional activity in RMG-I cells; RMG-I TPO-luciferase reporter, SteadyGlo, 24 h; inhibition, % at 12.6 µM; AID 652154; hit rate 1.2% among 360,000;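 active = mean replicate inhibition at least 60% with every replicate also reaching 60%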;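 also: luciferase light reporting Pax8 driven TPO promoter activity; plate controls were median of neutral control wells for no effect and mitoxantrone controls for full effect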
EWS-Fli inh: inhibitors of EWS/Fli oncoprotein transcriptional activity. A673 NR0B1-luciferase reporter, viability-normalised. inhibition, % at 12.6 µM. hit rate 0.67% among 350,000. AID 651661;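 active = mean inhibition of at least 50% after viability correction, with every replicate also passing that limit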;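 also: firefly luciferase signal divided by Alamar Blue viability fluorescence both relative to DMSO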
Active calls of the source: *; nt = no result given. Only some compounds are listed: those with a hit (about 3.4% of all), similar ones and a draw of the others.

SMILES | PGC1a acetyl inh | rRNA inh HTS | LGR2 inh | SIRT5 block | PAX8 reporter | EWS-Fli inh
C[C@@H]1CCCCO[C@H](CN(C)Cc2ccccc2)[C@H](C)CN([C@@H](C)CO)C(=O)c2cc(NC(=O)C3CCCCC3)ccc2O1 | -13 | 1 | 14 | 2 | 16 | 10
COc1ccc(OC)c(NC(=O)CSc2nnc(CNC(=O)c3cccs3)o2)c1 | 3 | 5 | -4 | 21* | 2 | nt
CCOc1ccccc1NC(=O)C(C)SCc1ccccc1 (stereo not given) | -28 | -2 | 5 | -6 | 36 | 18
CCOC(=O)c1cnn(CCOC(=O)c2cccc(F)c2)c1NC(=O)c1cccc(F)c1 | nt | 9 | 29 | -1 | 110* | -5
CN(C)C(=O)C[C@H]1CC[C@@H]2[C@H](COc3ccc(NC(=O)C4CC4)cc3C(=O)N2C)O1 | 4 | 4 | 3 | 14 | -18 | -2
CN(Cc1ccccc1)C(=O)COc1ccc(N(C)S(=O)(=O)c2ccc(F)cc2)cc1 | 2 | -18 | 14 | 18* | 12 | -3
COc1ccc(CC(=O)O/N=C(\N)c2ccc(C)cc2)cc1 | -28 | -22* | -83 | nt | -95 | -74
CC(=O)C1=C(O)C(=Cc2ccccc2)OC1=O | nt | 22 | 7 | 20* | -32 | -14
c1ccc(COc2ncnc3c2ncn3CCCN2CCN(c3ccccn3)CC2)cc1 | -11 | -7 | -8 | -2 | 3 | 8
CC(=O)Nc1cccc(C(=O)/C=C/c2ccc(/C=C/C(=O)c3cccc(NC(C)=O)c3)cc2)c1 | nt | 2 | -4 | -3 | 32 | 55*
Cc1ccc(NS(=O)(=O)c2ccc(-c3cnc(C4CC4)o3)cc2)c(C)c1 | nt | -33 | -17 | 0 | 40 | 52*
CCCC(=O)N1CC2(CCN(C)CC2)c2c(n(C)c3cc(OC)ccc23)[C@@H]1CO | -5 | 5 | -15 | nt | nt | 1
COc1ccc(CN(C)C[C@@H]2Oc3ccc(NC(=O)CCCCCC(=O)Nc4ccccc4N)cc3CC(=O)N([C@@H](C)CO)C[C@@H]2C)cc1 | 1 | 0 | 6 | -23 | 18 | 11
COc1ccc([C@H]2CC(=O)c3c(O)cc(O)cc3O2)cc1O | 2 | -23* | -32 | 1 | -15 | -14
COc1cc(C2CC(=O)Oc3cc4c(cc32)OCO4)cc(OC)c1OC (stereo not given) | 5 | 4 | -8 | -2 | -21 | -10
NC(=O)c1ccc(Nc2nnc(-c3ccc(O)cc3)c3ccccc23)cc1 | -13 | -23* | 5 | -4 | 12 | -2
C[C@@H]1CN([C@@H](C)CO)C(=O)Cc2cc(NC(=O)Nc3ccc4c(c3)OCO4)ccc2O[C@H]1CN(C)C(=O)Nc1ccc2c(c1)OCO2 | -1 | -2 | 15 | -1 | nt | -7
COc1ccc(S(=O)(=O)N2CC[C@H]3[C@H](CO)Nc4ccc(-c5cccc(C#N)c5)cc4[C@H]32)cc1 | -13 | -11 | -21 | -3 | 31 | -3
Cn1cnc([N+](=O)[O-])c1S(=O)(=O)Oc1cccc2ccccc12 | -63 | -2 | 18 | -1 | 80* | 50
c1ccc(CCNc2ccnc3cc4ccccc4cc23)cc1 | 2 | -49 | 107* | -4 | 50 | 44
COc1ccc(S(=O)(=O)Nc2cc3c(cc2C(C)=O)OCO3)cc1 | nt | -17 | -4 | -2 | 14 | 55*
C[C@H]1CN([C@@H](C)CO)S(=O)(=O)c2ccc(C#Cc3ccc(F)cc3)cc2O[C@H]1CN(C)C(=O)NC1CCCCC1 | 12 | 0 | 22 | 20* | 78* | 8
CO[C@H]1CN(C)C(=O)c2cc(C#N)ccc2OCC[C@@H]2CC[C@@H](OC)[C@@H](CN(C)C(=O)[C@@H]1C)O2 | nt | 3 | 2 | -5 | 2 | 1
CCN(CCO)c1ccc(N=Nc2cc(C)[nH]n2)cc1 | nt | -21* | 92* | 6 | 87* | 64*
COc1ccc(CN(C)C[C@H]2Oc3ccc(NC(=O)Nc4ccc(OC)cc4)cc3C(=O)N([C@H](C)CO)C[C@H]2C)cc1 | nt | 2 | -6 | -3 | 3 | -10
O=C(C1=C[C@H](C2CC2)C[C@H](OCCCCO)O1)N1CCCC1 | 8 | nt | nt | -5 | -16 | -37
Cc1noc(C)c1NC(=O)Nc1ccc2c(c1)C(=O)N([C@@H](C)CO)C[C@@H](C)[C@@H](CN(C)Cc1ccc(Cl)c(Cl)c1)OCCCC[C@@H](C)O2 | 14 | -9 | 0 | 1 | 9 | 15
